{"source": "PubChem BioAssay (EPA / NIEHS)", "key": {"[1]": {"biological_target": "human AKT serine/threonine Kinase 1 (AKT1), AKT1 (gene 207) (UniProt P31749)", "sequence (P31749 whole entry, looked up)": "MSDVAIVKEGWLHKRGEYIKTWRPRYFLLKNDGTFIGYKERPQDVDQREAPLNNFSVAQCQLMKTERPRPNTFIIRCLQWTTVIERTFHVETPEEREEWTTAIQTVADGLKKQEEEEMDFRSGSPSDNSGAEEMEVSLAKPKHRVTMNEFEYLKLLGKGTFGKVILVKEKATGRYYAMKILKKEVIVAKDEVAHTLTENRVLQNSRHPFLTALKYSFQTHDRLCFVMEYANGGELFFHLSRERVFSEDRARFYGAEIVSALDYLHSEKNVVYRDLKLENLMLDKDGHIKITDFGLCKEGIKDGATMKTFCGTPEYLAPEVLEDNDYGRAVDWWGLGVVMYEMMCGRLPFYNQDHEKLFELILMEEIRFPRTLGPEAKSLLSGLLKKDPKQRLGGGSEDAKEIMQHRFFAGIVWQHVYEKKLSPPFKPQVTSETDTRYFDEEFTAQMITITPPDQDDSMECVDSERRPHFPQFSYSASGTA", "assay": "NVS_ENZ_hAKT1: NovaScreen (NVS) Enzymatic Assay for human AKT serine/threonine Kinase 1 (AKT1) (AID 2283138)", "method_in_brief": "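Cell-free recombinant enzyme with substrate; activity read by fluorescence intensity after electrophoretic mobility shift separating substrate from product, 1 h after dosing. Single-concentration duplicates at 25 uM, then singleton concentration-response up to 50 uM; loss of signal versus DMSO.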"}, "[2]": {"biological_target": "human Aurora Kinase A - serine/threonine-protein Kinase 6 (AurA), AURKA (gene 6790) (UniProt O14965)", "assay": "NVS_ENZ_hAurA: NovaScreen (NVS) Enzymatic Assay for human Aurora Kinase A - serine/threonine-protein Kinase 6 (AurA) (AID 2283142)", "method_in_brief": "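Cell-free enzymatic assay with human Aurora A, 1 hour after dosing. Fluorescent substrate turnover detected after electrophoretic mobility shift separation of substrate and product. Screened at 25 uM, actives retested in concentration-response up to 50 uM.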"}, "CDK2 (gene 1017)": {"biological_target": "CDK2 (gene 1017) (UniProt P24941)", "assay": "NVS_ENZ_hCDK2: NovaScreen (NVS) Enzymatic Assay for human Cyclin-Cependent Kinase 2 (CDK2) (AID 2283144)", "method_in_brief": "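Cell-free recombinant human CDK2 with fluorescent substrate, product separated by electrophoretic mobility shift; 1 hr read. Primary screen at 25 uM in duplicate, actives retested in concentration-response up to 50 uM; loss of signal versus DMSO.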"}, "[3]": {"biological_target": "human Colony Stimulating Factor 1 Receptor (CSF1R), CSF1R (gene 1436) (UniProt P07333)", "sequence (P07333 whole entry, looked up)": "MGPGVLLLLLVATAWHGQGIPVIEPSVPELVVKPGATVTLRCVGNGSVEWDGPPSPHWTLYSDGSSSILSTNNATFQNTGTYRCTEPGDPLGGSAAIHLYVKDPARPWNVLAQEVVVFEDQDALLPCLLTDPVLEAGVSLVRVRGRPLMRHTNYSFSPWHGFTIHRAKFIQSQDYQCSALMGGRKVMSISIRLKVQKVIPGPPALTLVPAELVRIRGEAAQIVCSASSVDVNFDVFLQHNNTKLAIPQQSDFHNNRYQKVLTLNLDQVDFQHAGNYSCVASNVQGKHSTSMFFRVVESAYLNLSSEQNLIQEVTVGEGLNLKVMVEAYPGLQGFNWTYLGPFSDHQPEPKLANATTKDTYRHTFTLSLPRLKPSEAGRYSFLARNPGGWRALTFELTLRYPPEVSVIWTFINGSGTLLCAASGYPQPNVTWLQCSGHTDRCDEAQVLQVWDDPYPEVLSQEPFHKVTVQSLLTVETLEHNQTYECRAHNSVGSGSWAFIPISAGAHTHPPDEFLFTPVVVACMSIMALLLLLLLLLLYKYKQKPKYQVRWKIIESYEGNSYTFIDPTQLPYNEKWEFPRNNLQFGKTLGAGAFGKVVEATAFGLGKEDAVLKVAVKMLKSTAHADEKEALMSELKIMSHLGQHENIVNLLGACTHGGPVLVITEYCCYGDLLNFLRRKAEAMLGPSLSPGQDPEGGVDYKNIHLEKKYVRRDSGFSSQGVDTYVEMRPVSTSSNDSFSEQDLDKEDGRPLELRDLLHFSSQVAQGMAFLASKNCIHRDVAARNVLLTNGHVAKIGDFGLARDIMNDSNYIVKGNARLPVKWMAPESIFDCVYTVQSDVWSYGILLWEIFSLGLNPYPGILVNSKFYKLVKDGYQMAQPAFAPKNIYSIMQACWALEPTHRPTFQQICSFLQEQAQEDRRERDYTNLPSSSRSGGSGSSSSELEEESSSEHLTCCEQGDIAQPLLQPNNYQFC", "assay": "NVS_ENZ_hCSF1R: NovaScreen (NVS) Enzymatic Assay for human Colony Stimulating Factor 1 Receptor (CSF1R) (AID 2283150)", "method_in_brief": "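Cell-free recombinant human CSF1R kinase with fluorescent substrate, product separated by electrophoretic mobility shift; read 1 h after dosing. Primary screen at 25 uM in duplicate, actives then in concentration-response up to 50 uM, relative to DMSO.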"}, "[4]": {"biological_target": "human Epidermal Growth Factor Receptor (EGFR), EGFR (gene 1956) (UniProt P00533)", "sequence (P00533 whole entry, looked up)": "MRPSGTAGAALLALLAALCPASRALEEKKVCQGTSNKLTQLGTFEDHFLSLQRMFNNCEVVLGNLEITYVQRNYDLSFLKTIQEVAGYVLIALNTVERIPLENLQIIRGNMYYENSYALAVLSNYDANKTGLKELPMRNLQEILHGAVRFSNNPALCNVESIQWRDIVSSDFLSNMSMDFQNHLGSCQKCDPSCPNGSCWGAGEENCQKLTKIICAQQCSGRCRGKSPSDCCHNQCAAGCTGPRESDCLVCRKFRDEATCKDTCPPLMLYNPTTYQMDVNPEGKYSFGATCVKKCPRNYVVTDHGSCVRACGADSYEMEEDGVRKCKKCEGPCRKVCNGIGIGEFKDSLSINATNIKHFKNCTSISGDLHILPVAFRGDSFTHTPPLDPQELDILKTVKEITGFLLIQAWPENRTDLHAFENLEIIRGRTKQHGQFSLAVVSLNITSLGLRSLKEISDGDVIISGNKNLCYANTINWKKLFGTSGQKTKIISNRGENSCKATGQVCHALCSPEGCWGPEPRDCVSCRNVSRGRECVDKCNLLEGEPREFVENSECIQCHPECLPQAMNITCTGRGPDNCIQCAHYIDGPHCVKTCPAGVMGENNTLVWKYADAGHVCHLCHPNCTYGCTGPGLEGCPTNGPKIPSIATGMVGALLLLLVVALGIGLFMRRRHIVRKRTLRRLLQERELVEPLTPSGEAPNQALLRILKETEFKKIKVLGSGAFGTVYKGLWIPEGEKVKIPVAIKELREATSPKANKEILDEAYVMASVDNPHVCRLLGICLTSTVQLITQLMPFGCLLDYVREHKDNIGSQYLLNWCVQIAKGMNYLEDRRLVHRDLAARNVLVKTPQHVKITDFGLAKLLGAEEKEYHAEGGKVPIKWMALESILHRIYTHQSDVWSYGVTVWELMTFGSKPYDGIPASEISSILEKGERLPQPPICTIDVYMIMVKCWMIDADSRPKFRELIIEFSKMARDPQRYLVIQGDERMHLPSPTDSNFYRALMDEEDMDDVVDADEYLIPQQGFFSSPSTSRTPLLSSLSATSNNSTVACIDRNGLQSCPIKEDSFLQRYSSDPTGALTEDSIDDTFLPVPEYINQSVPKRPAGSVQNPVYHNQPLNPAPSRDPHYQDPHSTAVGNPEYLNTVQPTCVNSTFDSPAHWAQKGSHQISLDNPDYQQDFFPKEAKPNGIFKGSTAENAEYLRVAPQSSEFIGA", "assay": "NVS_ENZ_hEGFR: NovaScreen (NVS) Enzymatic Assay for human Epidermal Growth Factor Receptor (EGFR) (AID 2283151)", "method_in_brief": "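Cell-free kinase assay, fluorescence plus electrophoretic mobility shift separating substrate and product, read 1 hour after dosing; loss of signal vs DMSO. Duplicate screen at 25 uM, then concentration-response to 50 uM.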"}, "[5]": {"biological_target": "human Ephrin type-A Receptor 1 (EphA1), EPHA1 (gene 2041) (UniProt P21709)", "sequence (P21709 whole entry, looked up)": "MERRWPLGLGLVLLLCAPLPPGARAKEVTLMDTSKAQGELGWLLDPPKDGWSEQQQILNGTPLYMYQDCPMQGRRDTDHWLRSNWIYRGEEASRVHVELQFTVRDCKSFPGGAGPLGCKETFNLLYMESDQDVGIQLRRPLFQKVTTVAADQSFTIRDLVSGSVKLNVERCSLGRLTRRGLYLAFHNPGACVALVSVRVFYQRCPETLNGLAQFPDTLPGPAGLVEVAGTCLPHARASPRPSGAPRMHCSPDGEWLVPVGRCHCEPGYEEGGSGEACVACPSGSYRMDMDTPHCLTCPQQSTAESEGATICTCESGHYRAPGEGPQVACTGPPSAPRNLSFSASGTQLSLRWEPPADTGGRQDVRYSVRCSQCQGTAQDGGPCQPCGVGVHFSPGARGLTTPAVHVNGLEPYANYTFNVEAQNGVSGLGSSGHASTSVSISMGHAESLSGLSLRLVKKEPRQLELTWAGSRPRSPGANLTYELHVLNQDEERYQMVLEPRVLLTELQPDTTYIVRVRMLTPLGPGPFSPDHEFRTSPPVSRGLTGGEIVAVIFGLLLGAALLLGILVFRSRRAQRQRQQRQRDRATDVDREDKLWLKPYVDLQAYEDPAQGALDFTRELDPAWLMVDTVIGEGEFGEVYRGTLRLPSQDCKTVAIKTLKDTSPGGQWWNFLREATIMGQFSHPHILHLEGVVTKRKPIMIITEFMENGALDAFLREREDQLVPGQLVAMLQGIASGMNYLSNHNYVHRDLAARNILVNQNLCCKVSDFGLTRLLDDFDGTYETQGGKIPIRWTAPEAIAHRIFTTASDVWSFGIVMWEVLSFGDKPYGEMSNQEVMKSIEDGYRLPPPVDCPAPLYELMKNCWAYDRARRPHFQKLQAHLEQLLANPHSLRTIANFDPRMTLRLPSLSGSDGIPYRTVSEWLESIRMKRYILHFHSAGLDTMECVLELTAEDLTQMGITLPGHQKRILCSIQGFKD", "assay": "NVS_ENZ_hEphA1: NovaScreen (NVS) Enzymatic Assay for human Ephrin type-A Receptor 1 (EphA1) (AID 2283158)", "method_in_brief": "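Fluorescent substrate conversion, resolved by mobility-shift separation, measured 1 hour post-dosing using recombinant enzyme; signal loss relative to DMSO baseline. Single-concentration duplicates at 25 uM preceded singleton concentration series topping at 50 uM.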"}, "[6]": {"biological_target": "human Beta-secretase (BACE), BACE1 (gene 23621) (UniProt P56817)", "assay": "NVS_ENZ_hBACE: NovaScreen (NVS) Enzymatic Assay for human Beta-secretase (BACE) (AID 2283140);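 further: hits are inhibitors that reduce fluorescent substrate signal versus DMSO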", "method_in_brief": "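Cell-free fluorescence-intensity assay of recombinant BACE1 expressed in SF9 cells, read 1 hour after dosing. Loss of signal indicates reduced protease activity, fitted relative to DMSO negative control. Primary screen at 25 uM in duplicate; actives followed in concentration series.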"}, "[7]": {"biological_target": "human Elastase, ELANE (gene 1991) (UniProt P08246)", "sequence (P08246 whole entry, looked up)": "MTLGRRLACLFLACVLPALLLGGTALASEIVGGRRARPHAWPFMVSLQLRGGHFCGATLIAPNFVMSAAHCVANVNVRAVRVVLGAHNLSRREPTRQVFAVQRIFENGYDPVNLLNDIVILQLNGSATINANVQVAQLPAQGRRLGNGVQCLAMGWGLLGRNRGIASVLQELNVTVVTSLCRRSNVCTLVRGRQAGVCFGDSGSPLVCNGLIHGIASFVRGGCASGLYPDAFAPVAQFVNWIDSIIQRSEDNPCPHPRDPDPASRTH", "assay": "NVS_ENZ_hElastase: NovaScreen (NVS) Enzymatic Assay for human Elastase (AID 2283153)", "method_in_brief": "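Cell-free elastase from human neutrophils, 1.5 h after dosing, activity read by absorbance. Primary screen in duplicate at 25 uM; hits (e.g., 30% inhibition) rerun in singleton concentration-response up to 50 uM, fitted versus DMSO.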"}, "[8]": {"biological_target": "human Dual Specificity Protein Phosphatase 3 (DUSP3), DUSP3 (gene 1845) (UniProt P51452)", "sequence (P51452 whole entry, looked up)": "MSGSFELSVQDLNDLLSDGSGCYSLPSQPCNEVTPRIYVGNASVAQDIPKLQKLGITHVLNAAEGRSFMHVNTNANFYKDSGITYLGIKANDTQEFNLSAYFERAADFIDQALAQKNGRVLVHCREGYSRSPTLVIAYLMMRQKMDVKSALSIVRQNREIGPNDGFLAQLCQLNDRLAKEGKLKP", "assay": "NVS_ENZ_hDUSP3: NovaScreen (NVS) Enzymatic Assay for human Dual Specificity Protein Phosphatase 3 (DUSP3) (AID 2283152)", "method_in_brief": "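Cell-free assay with recombinant human DUSP3 and fluorogenic substrate, read by fluorescence intensity. Primary screen ran duplicate at 25 uM; actives followed up in concentration series; loss of signal versus DMSO scored.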"}, "[9]": {"biological_target": "human Caspase 5 (CASP5), CASP5 (gene 838) (UniProt P51878)", "assay": "NVS_ENZ_hCASP5: NovaScreen (NVS) Enzymatic Assay for human Caspase 5 (CASP5) (AID 2283137)", "method_in_brief": "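Recombinant E. coli-expressed human caspase 5 in a cell-free enzyme assay; fluorescence intensity read 2 hours after chemical dosing. Single-concentration duplicate screen at 25 uM, then concentration-response up to 50 uM for hits; DMSO negative control.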"}, "[10]": {"biological_target": "human Caspase 2 (CASP2), CASP2 (gene 835) (UniProt P42575)", "sequence (P42575 whole entry, looked up)": "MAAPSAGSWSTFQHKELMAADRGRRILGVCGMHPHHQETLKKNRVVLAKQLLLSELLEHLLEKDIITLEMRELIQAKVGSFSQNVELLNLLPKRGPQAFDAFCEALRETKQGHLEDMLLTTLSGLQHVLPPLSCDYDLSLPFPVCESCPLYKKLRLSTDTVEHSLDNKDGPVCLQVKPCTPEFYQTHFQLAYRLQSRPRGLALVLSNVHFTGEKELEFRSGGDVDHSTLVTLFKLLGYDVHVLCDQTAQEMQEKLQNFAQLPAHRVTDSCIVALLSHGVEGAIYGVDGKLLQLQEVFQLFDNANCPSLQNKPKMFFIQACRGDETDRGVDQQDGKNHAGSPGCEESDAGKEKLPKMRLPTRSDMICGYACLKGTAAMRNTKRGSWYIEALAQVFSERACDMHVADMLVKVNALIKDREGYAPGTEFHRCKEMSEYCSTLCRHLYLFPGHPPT", "assay": "NVS_ENZ_hCASP2: NovaScreen (NVS) Enzymatic Assay for human Caspase 2 (CASP2) (AID 2283135)", "method_in_brief": "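E. coli-expressed enzyme in a cell-free protease assay, fluorescence read 1 h after dosing. Compounds at 25 uM in duplicate, with concentration-response up to 50 uM for hits; loss of signal against DMSO baseline.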"}, "[11]": {"biological_target": "human Casein Kinase 1-delta (CK1D), CSNK1D (gene 1453) (UniProt P48730)", "sequence (P48730 whole entry, looked up)": "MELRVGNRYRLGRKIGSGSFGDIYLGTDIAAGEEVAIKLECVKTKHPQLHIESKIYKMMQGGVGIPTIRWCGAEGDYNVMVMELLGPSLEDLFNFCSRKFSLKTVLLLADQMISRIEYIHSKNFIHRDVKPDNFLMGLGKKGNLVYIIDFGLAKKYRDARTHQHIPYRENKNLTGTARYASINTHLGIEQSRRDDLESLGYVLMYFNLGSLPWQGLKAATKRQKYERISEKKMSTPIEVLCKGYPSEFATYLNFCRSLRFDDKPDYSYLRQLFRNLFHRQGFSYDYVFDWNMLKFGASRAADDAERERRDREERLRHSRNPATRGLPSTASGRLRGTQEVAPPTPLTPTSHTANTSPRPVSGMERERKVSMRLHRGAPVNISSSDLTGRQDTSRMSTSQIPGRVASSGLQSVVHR", "assay": "NVS_ENZ_hCK1D: NovaScreen (NVS) Enzymatic Assay for human Casein Kinase 1-delta (CK1D) (AID 2283148)", "method_in_brief": "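Recombinant human CK1-delta, cell-free; fluorescent substrate with electrophoretic mobility-shift separation of product, read 1 h after dosing. Single 25 uM duplicate screen, then concentration-response up to 50 uM; loss of signal vs DMSO.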"}, "[12]": {"biological_target": "human Esterase Plasma (ES), BCHE (gene 590) (UniProt P06276)", "assay": "NVS_ENZ_hES: NovaScreen (NVS) Enzymatic Assay for human Esterase Plasma (ES) (AID 2283157)", "method_in_brief": "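Chemicals were added to plasma-extracted human enzyme in a cell-free format, and activity was read colorimetrically after 0.25 hour. Activity loss was referenced to DMSO; concentration-response top dose was 50 uM.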"}, "[13]": {"biological_target": "human AMP-activated Protein Kinase, alpha 1 (AMPKa1), PRKAA1 (gene 5562) (UniProt Q13131)", "assay": "NVS_ENZ_hAMPKa1: NovaScreen (NVS) Enzymatic Assay for human AMP-activated Protein Kinase, alpha 1 (AMPKa1) (AID 2283130)", "method_in_brief": "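Recombinant human AMPKα1 activity was measured cell-free by fluorescent substrate conversion with electrophoretic mobility-shift separation, 1 h after dosing. Duplicate single-point screening was at 25 uM; actives (≥30% inhibition) were retested in concentration-response up to 50 uM.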"}, "rat CYP2B1, gene 24300": {"system": "rat CYP2B1, gene 24300", "assay": "NVS_ADME_rCYP2B1: NovaScreen (NVS) CYP450-related Enzyme Activity (ADME) Assay for rat CYP2B1 (AID 2283117)", "method_in_brief": "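Recombinant rat CYP2B1 with fluorogenic substrate, read at 0.75 h. Primary screen in duplicate at 10 uM; compounds meeting threshold (e.g., 30% inhibition) re-run in concentration-response up to 20 uM. Fitted against acetonitrile control.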"}, "[14]": {"biological_target": "human Ephrin type-A Receptor 2 (EphA2), EPHA2 (gene 1969) (UniProt P29317)", "assay": "NVS_ENZ_hEphA2: NovaScreen (NVS) Enzymatic Assay for human Ephrin type-A Receptor 2 (EphA2) (AID 2283155)", "method_in_brief": "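Cell-free recombinant EphA2 kinase with specific substrate, 1 h, fluorescence with electrophoretic mobility-shift separation of substrate and product. Primary screen at 25 uM in duplicate; hits retested in singleton concentration-response up to 50 uM, referenced to DMSO.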"}, "[15]": {"biological_target": "human AKT serine/threonine Kinase 2 (AKT2), AKT2 (gene 208) (UniProt P31751)", "assay": "NVS_ENZ_hAKT2: NovaScreen (NVS) Enzymatic Assay for human AKT serine/threonine Kinase 2 (AKT2) (AID 2283141)", "method_in_brief": "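Cell-free fluorescence/electrophoretic mobility shift readout of recombinant human AKT2 activity, 1 h after chemical dosing. Duplicate primary screen at 25 uM, then singleton concentration-response up to 50 uM; loss of signal versus DMSO baseline.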"}}, "note": "Results filed as inconclusive are left out. Activity calls are given as the source filed them. How the source made its calls: active means hit-call score of the fitted dose curve at least 0.9, where 1 is the maximum; inconclusive means response in the unintended direction; inactive means score below 0.9.", "data": [{"molecule": "CC(C)(C)OOC(C)(C)C", "values": [{"measurement": "outcome", "setting": "[1]", "value": "inactive"}, {"measurement": "outcome", "setting": "[2]", "value": "inactive"}, {"measurement": "outcome", "setting": "CDK2 (gene 1017)", "value": "inactive"}, {"measurement": "outcome", "setting": "[3]", "value": "inactive"}, {"measurement": "outcome", "setting": "[4]", "value": "inactive"}, {"measurement": "outcome", "setting": "[5]", "value": "inactive"}]}, {"molecule": "Nc1ccc(Cl)cc1", "values": [{"measurement": "outcome", "setting": "[5]", "value": "inactive"}]}, {"molecule": "CCCN(CCC)c1c([N+](=O)[O-])cc(C(C)C)cc1[N+](=O)[O-]", "values": [{"measurement": "outcome", "setting": "[6]", "value": "inactive"}]}, {"molecule": "c1ccc2c(c1)Nc1ccccc1S2", "values": [{"measurement": "outcome", "setting": "[7]", "value": "inactive"}]}, {"molecule": "CCOP(=S)(OCC)SCn1nnc2ccccc2c1=O", "values": [{"measurement": "AC50", "setting": "[8]", "value": "19.6 µM (active)"}]}, {"molecule": "CCOP(=S)(S)OCC", "values": [{"measurement": "outcome", "setting": "[9]", "value": "inactive"}, {"measurement": "AC50", "setting": "[8]", "value": "19.9 µM (active)"}]}, {"molecule": "COCCOCCO", "values": [{"measurement": "outcome", "setting": "[10]", "value": "inactive"}]}, {"molecule": "CCOS(=O)(=O)OCC", "values": [{"measurement": "outcome", "setting": "[11]", "value": "inactive"}]}, {"molecule": "CCNc1nc(Cl)nc(NC(C)(C)C)n1", "values": [{"measurement": "outcome", "setting": "[12]", "value": "inactive"}]}, {"molecule": "CCOP(=S)(OCC)SCSc1ccc(Cl)cc1", "values": [{"measurement": "AC50", "setting": "[8]", "value": "17.3 µM (active)"}]}, {"molecule": "CSC(C)(C)C=NO", "values": [{"measurement": "outcome", "setting": "[13]", "value": "inactive"}, {"measurement": "outcome", "setting": "[3]", "value": "inactive"}]}, {"molecule": "O=P(OCC(Br)CBr)(OCC(Br)CBr)OCC(Br)CBr", "note": "(configuration not stated)", "values": [{"measurement": "AC50", "setting": "[6]", "value": "14.3 µM (active)"}]}, {"molecule": "O=c1ssc(Cl)c1Cl", "values": [{"measurement": "outcome", "setting": "rat CYP2B1, gene 24300", "value": "inactive"}, {"measurement": "AC50", "setting": "[8]", "value": "6.98 µM (active)"}]}, {"molecule": "Cc1cccc(N)c1", "values": [{"measurement": "outcome", "setting": "[1]", "value": "inactive"}]}, {"molecule": "Nc1ccc2ccccc2c1", "values": [{"measurement": "AC50", "setting": "[12]", "value": "13.7 µM (active)"}]}, {"molecule": "Cc1ccc2c(c1N)C(=O)c1ccccc1C2=O", "values": [{"measurement": "AC50", "setting": "[9]", "value": "6.72 µM (active)"}, {"measurement": "AC50", "setting": "[5]", "value": "19.2 µM (active)"}]}, {"molecule": "CCOP(=S)(OCC)SCSCC", "values": [{"measurement": "outcome", "setting": "[10]", "value": "inactive"}, {"measurement": "outcome", "setting": "[1]", "value": "inactive"}]}, {"molecule": "CC(C)Nc1ccc(Nc2ccccc2)cc1", "values": [{"measurement": "AC50", "setting": "[8]", "value": "2.71 µM (active)"}, {"measurement": "outcome", "setting": "[5]", "value": "inactive"}]}, {"molecule": "ClC1=C(Cl)C2(Cl)C3C(Cl)C(Cl)CC3C1(Cl)C2(Cl)Cl", "note": "(configuration not stated)", "values": [{"measurement": "outcome", "setting": "[4]", "value": "inactive"}]}, {"molecule": "Cc1ccc(O)cc1C", "values": [{"measurement": "outcome", "setting": "[11]", "value": "inactive"}, {"measurement": "outcome", "setting": "[4]", "value": "inactive"}]}, {"molecule": "CCOP(=S)(Oc1ccc([N+](=O)[O-])cc1)c1ccccc1", "note": "(configuration not stated)", "values": [{"measurement": "outcome", "setting": "[1]", "value": "inactive"}]}, {"molecule": "Cc1ccc([N+](=O)[O-])cc1C", "values": [{"measurement": "outcome", "setting": "[14]", "value": "inactive"}]}, {"molecule": "CC(Cl)(Cl)C(=O)O", "values": [{"measurement": "outcome", "setting": "[10]", "value": "inactive"}, {"measurement": "outcome", "setting": "[5]", "value": "inactive"}]}, {"molecule": "CC(C)(C)c1ccc(O)cc1", "values": [{"measurement": "outcome", "setting": "[15]", "value": "inactive"}]}]}
